The results in this text go back to PubChem BioAssay (NCATS).

Molecules are shown by their SMILES. Inconclusive results are not listed. A number with no mark means an inactive call. Activity calls are given as the source filed them. The call rests on the fitted dose curve; in most records, active means well fitted curve in the direction sought with a large enough effect; inconclusive means small, poorly fitted or top-dose-only effect, or another doubt; inactive means no such curve, though single readings can be large; an effect the other way counts as inactive or inconclusive. Positions of bridges follow the written chain, without caps; N, C: chain ends. Non-standard residues stand in square brackets, D forms with d. Residues, ends and D or L forms follow the SMILES beside them. ξ: configuration not given here. *: point of attachment. Octanoyl(6-Me) = CCC(C)CCCCC(=O)*; ξThr(3R) = C[C@@H](O)C(N)C(=O)O; dDab = NCC[C@@H](N)C(=O)O; Dab = NCC[C@H](N)C(=O)O

One assay deals with MCC-13. The experiment in a line: qHTS assay to identify novel small-molecules to repurpose for Merkel cell carcinoma treatment (AID 1296009). Further: nearly all actives have a fitted effect of over 60% in size. Further: potency means the concentration at half of the fitted maximal effect. Particulars: MCC and control cell lines, CellTiter-Glo viability, 72 h; series mostly up to 46 µM. The procedure, abridged: (§1)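 Cell viability measured by CellTiter-Glo following 72 hr compound treatment at 37 degree celsius, with NPC and MIPE libraries tested in 8- and 11-point concentration series.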

The next assay relates to MCC-26. The assay is described as above. Particulars: MCC and control cell lines, CellTiter-Glo viability, 72 h; series mostly up to 46 µM. A digest of the protocol: as §1
A general note: Cellular ATP, detected with luciferase, serves as a proxy for viable cell number.

The subject of a further assay is MKL-1. The assay is described as above. The conditions noted are these: MCC and control cell lines, CellTiter-Glo viability, 72 h; series mostly up to 46 µM. A digest of the protocol: as §1
A further assay deals with MKL-2. Described as above. Particulars: MCC and control cell lines, CellTiter-Glo viability, 72 h; series mostly up to 46 µM. The procedure, abridged:
as §1

In a further assay the test system is NIH3T3. The description is as above. Particulars: MCC and control cell lines, CellTiter-Glo viability, 72 h; at 44.8 µM (top of the series) unless noted. The procedure, abridged: as §1
Another assay has as its system UISO. Described as above. The conditions noted are these: MCC and control cell lines, CellTiter-Glo viability, 72 h; series mostly up to 46 µM. A digest of the protocol:
as §1

Another assay concerns WaGa. Described as above. The conditions noted are these: MCC and control cell lines, CellTiter-Glo viability, 72 h; series mostly up to 46 µM. The procedure, abridged: as §1
In the next assay the test system is C33A. The experiment in a line: Primary qHTS to identify gynecologic anti-cancer compounds using libraries of approved drugs and bioactive compounds (AID 1345084). Further: nearly all actives have a fitted effect of over 55% in size. The conditions noted are these: Gynecologic cancer cell panel viability, ATPlite luminescence, 48 h; series mostly up to 57.5 µM. The procedure, abridged: (§2)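 Cells, 1,000 per well, were allowed to settle for 16 h at 37 C before compound addition. Five concentrations were tested for 48 h, and viability was read by ATPlite luminescence after 15 min at room temperature.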

The test system of the next assay is CASKI. The assay is described as above. Particulars: Gynecologic cancer cell panel viability, ATPlite luminescence, 48 h; series mostly up to 57.5 µM. A digest of the protocol: as §2
In a further assay the test system is Es-2. The description is as above. Particulars: Gynecologic cancer cell panel viability, ATPlite luminescence, 48 h; series mostly up to 57.5 µM. A digest of the protocol:
as §2

Another assay relates to HeLa. The description is as above. The conditions noted are these: Gynecologic cancer cell panel viability, ATPlite luminescence, 48 h; series mostly up to 57.5 µM. A digest of the protocol: as §2
The next assay has as its system Hek293T. Described as above. The conditions noted are these: Gynecologic cancer cell panel viability, ATPlite luminescence, 48 h, control line for the selectivity index; series mostly up to 57.5 µM. A digest of the protocol:
as §2

A further assay concerns JEG-3. The description is as above. The conditions noted are these: Gynecologic cancer cell panel viability, ATPlite luminescence, 48 h; series mostly up to 57.5 µM. A digest of the protocol:
as §2

The test system of another assay is OV90. The description is as above. Particulars: Gynecologic cancer cell panel viability, ATPlite luminescence, 48 h; series mostly up to 57.5 µM. A digest of the protocol: as §2
The test system of another assay is PA-1. The description is as above. Particulars: Gynecologic cancer cell panel viability, ATPlite luminescence, 48 h; series mostly up to 57.5 µM. A digest of the protocol:
as §2

In the next assay the test system is SKOV3. Described as above. Particulars: Gynecologic cancer cell panel viability, ATPlite luminescence, 48 h; series mostly up to 57.5 µM. A digest of the protocol:
as §2

Another assay deals with Tov-21-G. The description is as above. The conditions noted are these: Gynecologic cancer cell panel viability, ATPlite luminescence, 48 h; series mostly up to 57.5 µM. A digest of the protocol: as §2
A further assay relates to Tov112D. Described as above. The conditions noted are these: Gynecologic cancer cell panel viability, ATPlite luminescence, 48 h; series mostly up to 57.5 µM. A digest of the protocol:
as §2

The nature of assay [1]: Drug repurposing screens with cells derived from glioblastoma tumor samples (AID 1345199). Further: nearly all actives have a fitted effect of over 40% in size. The conditions noted are these: GBM patient neurospheres viability, ATP luminescence, 48 h; Potency: tumour line A; series mostly up to 46.1 µM. The procedure, abridged: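 Primary testing used CD133+ neurospheres from four GBM patients, seven concentrations, 48 h exposure and ATP-based viability; confirmation added three slower-growing patient lines.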

For `O=C(Nc1ccc(Oc2ccnc3[nH]ccc23)c(F)c1)c1cccn(-c2ccc(F)cc2)c1=O`, the Potency entry with MCC-13, with MCC-26, in the assay with MKL-1, in the assay on MKL-2, with UISO and in the assay on WaGa was “inactive” each time. For the same compound, the Potency entry in the assay on C33A, in the assay with CASKI, with Es-2, in the assay on HeLa, with Hek293T and with JEG-3 was “inactive” throughout. The Potency result in the assay on OV90, in the assay with PA-1, with SKOV3, in the assay on Tov-21-G and with Tov112D was “inactive” in each case. Also, in the assay on NIH3T3, the call was inactive.

Take `CCC(C)CCCCC(=O)N[C@@H](CCN)C(=O)NC(C(=O)N[C@H](CCN)C(=O)N[C@@H]1CCNC(=O)C([C@@H](C)O)NC(=O)[C@@H](CCN)NC(=O)[C@@H](CCN)NC(=O)[C@@H](CC(C)C)NC(=O)[C@H](Cc2ccccc2)NC(=O)[C@H](CCN)NC1=O)[C@@H](C)O` (stereo partly drawn) ({Octanoyl(6-Me)}-[Dab][ξThr(3R)][dDab][dDab][Dab]F[dL][dDab][dDab][ξThr(3R)]; lactam 4-C): the Potency entry in the assay with MCC-13, with MCC-26, in the assay with MKL-1, in the assay with MKL-2, with UISO and in the assay on WaGa was “inactive” throughout. Moreover, the compound was called inactive in the assay with NIH3T3.

For `O=c1c(O)c(-c2ccc(O)c(O)c2)oc2cc(O)ccc12`, the Potency entry in the assay with MCC-13, with MCC-26, in the assay with MKL-1 and in the assay with MKL-2 was “inactive” in each case.

Take `NC(=O)Nc1cc(-c2ccc(CN3CCOCC3)cc2)sc1C(N)=O`: the Potency result in the assay on MCC-13 was “inactive”.

Take `Cc1cn([C@@H]2O[C@H](CO)[C@@H](O)[C@H]2F)c(=O)[nH]c1=O`: the Potency result in the assay on MCC-13, in the assay with MCC-26, in the assay with MKL-1, in the assay with MKL-2, with UISO and in the assay with WaGa was “inactive” in each case. The Potency entry in the assay on C33A, in the assay on CASKI, with Es-2, in the assay on HeLa, in the assay with Hek293T and in the assay with JEG-3 was “inactive” throughout. Moreover, the Potency result in the assay with OV90, in the assay on PA-1, in the assay with SKOV3, in the assay on Tov-21-G and with Tov112D was “inactive” each time. Also, in the assay with NIH3T3, the compound was classed as inactive.

In the case of `COc1cc([C@@H]2c3cc4c(cc3[C@H](O)[C@H]3COC(=O)[C@@H]23)OCO4)cc(OC)c1OC`, in the assay on MCC-13, the Potency is 662 nM (active).

Take `C#Cc1cccc(Nc2ncnc3cc(OCCOC)c(OCCO)cc23)c1`: the Potency result in the assay with MCC-13 and in the assay with MCC-26 was “inactive” throughout.

For `C[C@]12C=CC(=O)N[C@@H]1CC[C@H]1[C@H]3CC[C@@H](C(=O)Nc4cc(C(F)(F)F)ccc4C(F)(F)F)[C@@]3(C)CC[C@@H]12`, the Potency result in the assay on MCC-13, with MCC-26, in the assay with MKL-1, with MKL-2, with UISO and in the assay with WaGa was “inactive” in each case. Besides, the compound was classed as inactive with NIH3T3.

For the compound `CC(C)(O)[C@H]1CC[C@@](C)([C@H]2[C@@H](O)C[C@@]3(C)[C@@H]4C[C@H](O[C@@H]5O[C@H](CO)[C@@H](O)[C@H](O)[C@@H]5O)[C@H]5C(C)(C)[C@@H](O[C@@H]6OC[C@@H](O)[C@H](O)[C@@H]6O)CC[C@@]56C[C@@]46CC[C@]23C)O1`, the Potency result with MCC-13, in the assay on MCC-26, in the assay with MKL-1, in the assay on MKL-2, with UISO and in the assay on WaGa was “inactive” throughout. Besides, in the assay on NIH3T3, the call was inactive.

Take `C[C@H]1COc2c(N3CCN(C)CC3)c(F)cc3c(=O)c(C(=O)O)cn1c23`: the Potency result in the assay with MCC-13, in the assay on MCC-26, in the assay with MKL-1, with MKL-2, in the assay on UISO and in the assay on WaGa was “inactive” throughout. The result in the assay on NIH3T3 was inactive.

As to `Cc1nc(NC(=O)N2CCC[C@@H]2C(N)=O)sc1-c1ccnc(C(C)(C)C(F)(F)F)c1`, the Potency result with MCC-13, in the assay on MCC-26 and in the assay on MKL-1 was “inactive” each time.

For `Oc1cc2c(cc1O)C1c3ccc(O)c(O)c3OCC1(O)C2` (stereo not given), the Potency result with MCC-13, in the assay with MCC-26, with MKL-1, with MKL-2, with UISO and with WaGa was “inactive” throughout. In addition, in the assay on NIH3T3, the compound was called inactive.

With `C[C@H]1C[C@H]2[C@@H]3CCC4=CC(=O)C=C[C@]4(C)[C@@H]3C(=O)C[C@]2(C)[C@@]1(O)C(=O)CO`, the Potency result with MCC-13, with MCC-26, with MKL-1, in the assay on MKL-2, in the assay on UISO and in the assay on WaGa was “inactive” each time. Besides, in assay [1], the Potency entry was “inactive”. Besides, in the assay on NIH3T3, the compound was called inactive.

Turning to `CCCCCCCCCCCCc1ccc(S(=O)(=O)Nc2nncs2)cc1`, the Potency result in the assay with MCC-13, with MCC-26, in the assay on MKL-1, in the assay with MKL-2, with UISO and with WaGa was “inactive” throughout. In addition, the result in the assay with NIH3T3 was inactive.

As to `Nc1nc(N)c2nc(-c3cccc(O)c3)c(-c3cccc(O)c3)nc2n1`, the Potency entry with MCC-13 and in the assay on MCC-26 was “inactive” in each case.

`O=C(c1ccc(F)cc1)N1CCC[C@H](c2nc(-c3ccc(F)cc3)no2)C1`: the Potency result in the assay on MCC-13, with MCC-26, in the assay with MKL-1, in the assay with MKL-2, in the assay with UISO and in the assay with WaGa was “inactive” in each case. In addition, the compound was called inactive with NIH3T3.

As for `O=C(O)[C@H](CC(=O)N1C[C@@H]2CCCC[C@H]2C1)Cc1ccccc1`, the Potency result in the assay with MCC-13, with MCC-26, in the assay on MKL-1, in the assay on MKL-2, in the assay on UISO and in the assay on WaGa was “inactive” throughout. Besides, the result in the assay on NIH3T3 was inactive.

Turning to `CC1(C)[C@H](O[C@H]2O[C@H](C(=O)O)[C@@H](O)[C@H](O)[C@H]2O[C@@H]2O[C@H](C(=O)O)[C@@H](O)[C@H](O)[C@H]2O)CC[C@@]2(C)[C@H]1CC[C@]1(C)[C@H]2C(=O)C=C2[C@H]3C[C@@](C)(C(=O)O)CC[C@]3(C)CC[C@]21C`, the Potency result in the assay on MCC-13, in the assay with MCC-26, with MKL-1, with MKL-2, in the assay with UISO and in the assay with WaGa was “inactive” in each case. Moreover, in [1], the Potency entry was “inactive”. In the assay with NIH3T3, the outcome was inactive.

As for `C[C@H](O)[C@@H]1C(=O)N2C(C(=O)O)=C(S[C@@H]3CN[C@H](CNS(N)(=O)=O)C3)[C@@H](C)[C@@H]12`, the Potency result in the assay with MCC-13, with MCC-26, in the assay with MKL-1, in the assay on MKL-2, in the assay with UISO and in the assay on WaGa was “inactive” in each case. Also, the Potency result with C33A, with CASKI, with Es-2, in the assay on HeLa, in the assay on Hek293T and in the assay with JEG-3 was “inactive” each time. The Potency result with OV90, in the assay with PA-1, in the assay with Tov-21-G and in the assay on Tov112D was “inactive” each time. In addition, in the assay on NIH3T3, the result was inactive.

Take `C=CC1=C(C(=O)O)N2C(=O)[C@@H](NC(=O)C(=NO)c3csc(N)n3)[C@H]2SC1`: the Potency result in the assay on MCC-13, in the assay on MCC-26, in the assay on MKL-1, with MKL-2, in the assay on UISO and in the assay on WaGa was “inactive” throughout. The call in the assay on NIH3T3 was inactive.
